# Source: the supplement of paper PMC8975748
# Where a name gives a salt, the structure may show the parent alone. ± gives the standard deviation of the averaged measurements.
# Tests used:
# [1] = test system: Saccharomyces cerevisiae BY4741 SeMeCo community; experiment: mean cell size (pixel area) (pixels); higher = larger cells; settings: 10 µM; 24 h; SM minimal medium
# In short: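 Mean cell pixel area per well was measured in a four-plasmid fluorescent community of Saccharomyces cerevisiae BY4741, where every plasmid complements one auxotrophy and carries a fluorescent marker. Cells from an overnight preculture at OD600 = 1.0 were diluted to OD600 = 0.3 and dispensed at 70 µl into 384-well plates acoustically predosed with drug to a final 10 µM in SM medium. Incubation lasted 24 h, followed by paraformaldehyde fixation, automated confocal imaging and analysis in Harmony. Reported figures are averaged over 3 replicates. Same SeMeCo high-content imaging drug screen: Selleck FDA-approved drugs at 10 µM, 24 h in SM medium, 384-well plates, 3 replicates.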
# [2] = test system: Saccharomyces cerevisiae BY4741 SeMeCo community; experiment: z-score of prototroph abundance vs DMSO median; higher = larger share of this subpopulation than in DMSO controls; settings: 10 µM; 24 h; SM minimal medium; subpopulation (auxotrophy): Prototroph
# In short: (§1)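 Cells of a Saccharomyces cerevisiae BY4741 community, carrying four plasmids that each restored one auxotrophy and encoded a distinct fluorescent protein, were pre-grown overnight to OD600 1.0 and diluted to 0.3. A 70 µl volume was added to 384-well plates acoustically predosed with library drugs (10 µM final) and grown 24 h in minimal SM medium. After paraformaldehyde fixation, automated confocal microscopy was used, with single-auxotroph fluorescent strains for thresholds and autofluorescence correction. The abundance of each subpopulation was scored as a z-score against the vehicle-well median.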
# [3] = test system: Saccharomyces cerevisiae BY4741 SeMeCo community; experiment: z-score of subpopulation abundance vs DMSO median, subpopulation auxotrophic for M; higher = larger share of this subpopulation than in DMSO controls; settings: 10 µM; 24 h; SM minimal medium; subpopulation (auxotrophy): M
# In short: as §1
# [4] = test system: Saccharomyces cerevisiae BY4741 SeMeCo community; experiment: z-score of subpopulation abundance vs DMSO median, subpopulation auxotrophic for L; higher = larger share of this subpopulation than in DMSO controls; settings: 10 µM; 24 h; SM minimal medium; subpopulation (auxotrophy): L
# In short: as §1
# [5] = test system: Saccharomyces cerevisiae BY4741 SeMeCo community; experiment: z-score of subpopulation abundance vs DMSO median, subpopulation auxotrophic for U; higher = larger share of this subpopulation than in DMSO controls; settings: 10 µM; 24 h; SM minimal medium; subpopulation (auxotrophy): U
# In short: as §1
# [6] = test system: Saccharomyces cerevisiae BY4741 SeMeCo community; experiment: z-score of subpopulation abundance vs DMSO median, subpopulation auxotrophic for H; higher = larger share of this subpopulation than in DMSO controls; settings: 10 µM; 24 h; SM minimal medium; subpopulation (auxotrophy): H
# In short: as §1
# [7] = test system: Saccharomyces cerevisiae BY4741 SeMeCo community; experiment: z-score of subpopulation abundance vs DMSO median, subpopulation auxotrophic for LU; higher = larger share of this subpopulation than in DMSO controls; settings: 10 µM; 24 h; SM minimal medium; subpopulation (auxotrophy): LU
# In short: as §1
# [8] = test system: Saccharomyces cerevisiae BY4741 SeMeCo community; experiment: z-score of subpopulation abundance vs DMSO median, subpopulation auxotrophic for LM; higher = larger share of this subpopulation than in DMSO controls; settings: 10 µM; 24 h; SM minimal medium; subpopulation (auxotrophy): LM
# In short: as §1
# [9] = test system: Saccharomyces cerevisiae BY4741 SeMeCo community; experiment: z-score of subpopulation abundance vs DMSO median, subpopulation auxotrophic for HM; higher = larger share of this subpopulation than in DMSO controls; settings: 10 µM; 24 h; SM minimal medium; subpopulation (auxotrophy): HM
# In short: as §1
# [10] = test system: Saccharomyces cerevisiae BY4741 SeMeCo community; experiment: z-score of subpopulation abundance vs DMSO median, subpopulation auxotrophic for HU; higher = larger share of this subpopulation than in DMSO controls; settings: 10 µM; 24 h; SM minimal medium; subpopulation (auxotrophy): HU
# In short: as §1
# [11] = test system: Saccharomyces cerevisiae BY4741 SeMeCo community; experiment: z-score of subpopulation abundance vs DMSO median, subpopulation auxotrophic for UM; higher = larger share of this subpopulation than in DMSO controls; settings: 10 µM; 24 h; SM minimal medium; subpopulation (auxotrophy): UM
# In short: as §1
# [12] = test system: Saccharomyces cerevisiae BY4741 SeMeCo community; experiment: z-score of subpopulation abundance vs DMSO median, subpopulation auxotrophic for HL; higher = larger share of this subpopulation than in DMSO controls; settings: 10 µM; 24 h; SM minimal medium; subpopulation (auxotrophy): HL
# In short: as §1
# [13] = test system: Saccharomyces cerevisiae BY4741 SeMeCo community; experiment: z-score of subpopulation abundance vs DMSO median, subpopulation auxotrophic for HLU; higher = larger share of this subpopulation than in DMSO controls; settings: 10 µM; 24 h; SM minimal medium; subpopulation (auxotrophy): HLU
# In short: as §1
# [14] = test system: Saccharomyces cerevisiae BY4741 SeMeCo community; experiment: z-score of subpopulation abundance vs DMSO median, subpopulation auxotrophic for HLM; higher = larger share of this subpopulation than in DMSO controls; settings: 10 µM; 24 h; SM minimal medium; subpopulation (auxotrophy): HLM
# In short: as §1
# [15] = test system: Saccharomyces cerevisiae BY4741 SeMeCo community; experiment: z-score of subpopulation abundance vs DMSO median, subpopulation auxotrophic for HUM; higher = larger share of this subpopulation than in DMSO controls; settings: 10 µM; 24 h; SM minimal medium; subpopulation (auxotrophy): HUM
# In short: as §1
# [16] = test system: Saccharomyces cerevisiae BY4741 SeMeCo community; experiment: z-score of subpopulation abundance vs DMSO median, subpopulation auxotrophic for HLUM; higher = larger share of this subpopulation than in DMSO controls; settings: 10 µM; 24 h; SM minimal medium; subpopulation (auxotrophy): HLUM
# In short: as §1
# [17] = test system: Saccharomyces cerevisiae BY4741 SeMeCo community; experiment: z-score of subpopulation abundance vs DMSO median, subpopulation auxotrophic for LUM; higher = larger share of this subpopulation than in DMSO controls; settings: 10 µM; 24 h; SM minimal medium; subpopulation (auxotrophy): LUM
# In short: as §1
Compound,mean cell size [1],z-score of prototroph abundance [2],z-score of subpopulation abundance [3],z-score of subpopulation abundance [4],z-score of subpopulation abundance [5],z-score of subpopulation abundance [6],z-score of subpopulation abundance [7],z-score of subpopulation abundance [8],z-score of subpopulation abundance [9],z-score of subpopulation abundance [10],z-score of subpopulation abundance [11],z-score of subpopulation abundance [12],z-score of subpopulation abundance [13],z-score of subpopulation abundance [14],z-score of subpopulation abundance [15],z-score of subpopulation abundance [16],z-score of subpopulation abundance [17]
COc1ccc(C(Cl)=C(c2ccc(OC)cc2)c2ccc(OC)cc2)cc1 [Chlorotrianisene],12.6 ± 0.13,-0.67,1.26,0.44,0.17,1.21,0.41,1.34,1.06,0.01,0.15,0.2,1.95,3.27,0.82,1.18,–
CN(C)CCc1c[nH]c2ccc(CS(=O)(=O)N3CCCC3)cc12 [Almotriptan Malate],12.4 ± 0.14,–,-0.37,0.74,–,–,0.07,-0.71,-1.15,0,-0.12,–,-0.86,-0.23,-0.91,-0.37,-0.23
Cc1ncc([N+](=O)[O-])n1CC(O)CCl (configuration not stated) [Ornidazole],12.5 ± 0.26,0.34,1.05,0,-0.47,-0.77,-0.8,0.41,0.34,-0.37,-0.4,0.53,-0.38,-0.03,0.44,0.77,–
COc1ccc2[nH]c([S+]([O-])Cc3ncc(C)c(OC)c3C)nc2c1 (configuration not stated) [Omeprazole],12.3 ± 0.19,-0.07,-0.74,1.33,–,1.65,0.12,0.56,0.37,0.46,-0.94,2.48,1.91,-0.19,-0.34,-0.03,–
COC(=O)Nc1nc2cc(Sc3ccccc3)ccc2[nH]1 [Fenbendazole],12.3 ± 0.23,0.03,0.61,0.52,–,0.06,-0.67,0.66,0.22,-0.37,0.27,0.48,-0.08,-0.31,0.36,-0.28,0.53
CCN[C@@H]1C[C@H](N)[C@@H](O[C@H]2OC(CN)=CC[C@H]2N)[C@H](O)[C@H]1O[C@H]1OC[C@](C)(O)[C@H](NC)[C@H]1O [Netilmicin Sulfate],12.1 ± 0.17,–,1.38,-0.06,0.67,-0.25,0.47,0.44,0.03,0.01,–,–,0.09,1.14,0.71,0.72,0.72
CCOC(=O)c1ccc(N)cc1 [Benzocaine hydrochloride],12.43 ± 0.056,–,-1.03,-0.9,–,–,0.5,-0.93,-0.65,0.87,–,0,-0.85,-0.46,0.44,0.01,0.12
COc1ccnc(C[S+]([O-])c2nc3cc(OC(F)F)ccc3[nH]2)c1OC (configuration not stated) [Pantoprazole],12.4 ± 0.15,-0.32,0.27,0.22,–,–,0.17,0.04,-0.27,0.3,-0.26,0.9,1.13,0.09,-0.2,0.7,-0.41
CCn1cc(C(=O)O)c(=O)c2cc(F)c(N3CCNCC3)nc21 [Enoxacin],12.3 ± 0.26,0.22,-0.85,1.22,–,-0.39,0.6,1.61,-1.07,-0.82,-0.47,0.3,0.23,-0.64,-0.01,0.48,0.62
COc1cc2c(cc1OC)-c1cc3ccc(OC)c(OC)c3c[n+]1CC2 [Palmatine],12.41 ± 0.069,-0.25,-0.17,2.2,-0.98,-0.08,-0.2,1.94,1.01,-1.11,–,1.04,1.86,0.37,0.8,1.87,–
COc1cnc(NS(=O)(=O)c2ccc(N)cc2)nc1 [Sulfameter],12.53 ± 0.07,0,0.05,-0.37,0.75,-0.43,1.19,-0.51,0.07,-0.1,0.21,-0.38,-0.26,0.42,0.14,-0.07,–
OCCN1CCN(CCCN2c3ccccc3Sc3ccc(Cl)cc32)CC1 [Perphenazine],12.3 ± 0.2,-0.28,-0.42,-0.47,0.29,0.04,0.15,-0.01,0.07,0.72,0.06,0.11,0.1,0,0.73,-0.22,–
COc1cccc(CCc2ccccc2OCC(CN(C)C)OC(=O)CCC(=O)O)c1 (configuration not stated) [Sarpogrelate hydrochloride],12.3 ± 0.35,0.79,-0.54,-0.31,-0.21,-0.59,-0.09,-0.29,-0.54,-0.27,0.14,-0.5,-0.99,-0.89,-0.04,-0.48,–
CNCc1cc(-c2ccccc2F)n(S(=O)(=O)c2cccnc2)c1 [Vonoprazan Fumarate (TAK-438)],12.3 ± 0.26,0,0.45,-1.45,–,-0.55,-0.72,-0.98,-0.52,-0.16,–,-1.38,-0.64,-0.4,-0.68,-0.37,-0.32
CC(C)c1nc(N(C)S(C)(=O)=O)nc(-c2ccc(F)cc2)c1/C=C/[C@@H](O)C[C@@H](O)CC(=O)O [Rosuvastatin Calcium],11.6 ± 0.2,-1.23,-1.93,0.29,0.59,0.06,1.26,-1.44,3.45,2.1,–,0.38,1.41,3.96,2.14,0.9,–
